SSB-PriA inh: blocks PriA binding to SSB C-terminal tail. AID 1272365. hit rate 0.6% among 430,000. AlphaScreen SSBct-PriA binding, biotinylated peptide. inhibition, % at 33 µM; in the data active = inhibition mostly above about 37%, no sharp cut-off; inactive = mostly below about 20%
RecA splice inh: Mtb RecA intein splicing inhibition. P9WHJ3. cell-free RecA intein splicing, fluorescence. inhibition, % (test concentration not listed). hit rate 0.75% among 290,000; in the data active = inhibition above about 30%
PrPC surface inh: reduces human prion protein on the cell surface; P04156; cell surface PrPC, TR-FRET read-out; inhibition, % at 13.8 µM; hit rate 0.43% among 370,000; AID 720596; in the data active = inhibition above about 24%
BJeLR viability: kills HRASV12-expressing BJeLR cells; BJeLR (HRASV12) viability, CellTiter-Glo ATP luminescence, 48 h; inhibition, % (concentration not given with the values); hit rate 0.17% among 300,000; in the data active = inhibition above about 50%
PfHsp40 yeast: compounds rescuing yeast from Plasmodium falciparum HSP40 toxicity. S. cerevisiae expressing PfHsp40, growth rescue, ATP luminescence. growth rescue, % at 12.5 µM. hit rate 0.68% among 340,000. AID 504582; in the data active = growth rescue above about 28%, passing the limit was not always enough;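 also: yeast W303a lacking pdr1 and pdr3 grown in galactose medium; growth measured after three days at 30 °C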
PrP 5UTR inh: suppresses PrP 5' UTR mRNA reporter expression. hit rate 0.35% among 340,000. AID 488862. cell-based PrP 5' UTR mRNA reporter, plate reader. inhibition, % (test concentration not listed); in the data active = inhibition above about 52%
PrPC TRFRET cf: confirmation of inhibitors of cell surface human prion protein | shares compounds with PrPC surface inh | cell surface PrPC level, TR-FRET | inhibition, % at 13.8 µM | hit rate 65% among 1,500 | AID 743200; in the data active = inhibition above about 25%
LD9 tox: LD9 cell cytotoxicity, PrPc inhibitor counter-screen; AID 743201; hit rate 29% among 1,500; shares compounds with PrPC surface inh; LD9 cells cytotoxicity, luminescence viability; inhibition, % at 13.8 µM; in the data active = inhibition above about 9.5%
A number is an active result; - = inactive; ? = inconclusive; . = not tested or not shown. A selection: hits, their analogues and other compounds. The true share with any hit is near 1.9%.

SMILES | SSB-PriA inh | RecA splice inh | PrPC surface inh | BJeLR viability | PfHsp40 yeast | PrP 5UTR inh | PrPC TRFRET cf | LD9 tox
CCCn1c(N)c(C(=O)CSc2nnc(N)s2)c(=O)[nH]c1=O | - | . | 42.1 | . | - | - | 42.9 | -
CCC1(C)Cc2ccccc2-c2[nH]c(=S)[nH]c(=O)c21 (stereo unspecified) | - | - | 90 | - | - | - | 120 | -
O=C(COc1ccc(Cl)cc1)Nc1ccc2c(c1)CN(S(=O)(=O)c1cccs1)CC2 | - | . | . | . | . | . | . | .
ON=Cc1ccc2ccccc2n1 | - | . | . | . | . | . | . | .
CN(c1ccccc1)S(=O)(=O)c1ccc(C(=O)N=c2sc3cc([N+](=O)[O-])ccc3n2C)cc1 | - | . | . | . | . | . | . | .
O=S(=O)(c1ccccc1)c1nc(/C=C/c2ccccc2)oc1NCc1ccco1 | - | . | . | . | . | . | . | .
CCOP(=S)(OCC)Oc1ccc2c(C)c(Cl)c(=O)oc2c1 | - | . | 67.6 | . | . | . | 36.5 | -
CCCc1nc(SCC(=O)NNC(=O)c2ccc(OC)cc2)c2ccccc2n1 | - | - | 93 | . | - | - | 115 | -
CCCCC(=O)NC(c1ccc(Cl)cc1Cl)c1ccc2cccnc2c1O (stereo unspecified) | - | - | - | - | - | - | . | .
CCCCOc1ccc(/C(O)=C2/C(=O)C(=O)N(Cc3cccnc3)C2c2ccncc2)c(C)c1 (stereo unspecified) | . | - | 44.8 | - | - | - | 70.5 | -
CCc1nc2c(OCCC3CCCCC3)cccn2c1N(C)C(=O)c1cccs1 | . | . | 27 | . | . | . | - | -
CC(=O)NC(c1ccc(Cl)cc1)c1ccc2cccnc2c1O (stereo unspecified) | - | . | 40 | . | ? | - | 35 | 33
CC(C)c1ccccc1-n1c(SCC(=O)N2CCc3ccccc3C2)nc2ccccc2c1=O | - | - | 34 | - | - | - | 36 | 35
COc1cc(OC)c(NC2=CC(=O)C(=O)c3ccccc32)cc1Cl | - | - | - | - | - | - | . | .
CCOc1ccccc1NC(=O)CSc1nc(-c2ccccc2Cl)ns1 | - | . | . | . | . | . | . | .
Cn1nnnc1Sc1ncnc2scc(-c3ccc(Br)cc3)c12 | - | . | 25 | . | - | - | 27 | 22
COc1cccc(NC(=O)Cn2cc(-c3nnc(-c4ccco4)o3)c3ccccc32)c1 | - | . | . | . | . | . | . | .
O=S(=O)(NCc1nnnn1C1CCCCC1)c1cccs1 | - | . | . | . | . | . | . | .
COc1ccc(NC(=O)CCSc2ccc3ccccc3n2)cc1 | - | - | 56 | - | - | - | 75 | -
O=C(NN=Cc1coc2ccccc2c1=O)c1cc(Br)ccc1O | - | . | . | . | . | . | . | .
O=S(=O)(Nc1ccncc1)c1cc(Cl)c(Cl)cc1Cl | - | - | 43.4 | - | - | - | - | -
C=C1CC2(CC(c3ccccc3)OC(c3ccccc3)C2)OC1=O (stereo unspecified) | - | . | 49 | . | - | - | - | 70
COc1cc(Cl)ccc1C(=O)NC1CCN(c2cc(C(F)(F)F)ncn2)CC1 | - | . | . | . | . | . | . | .
COc1cc2cccc(OC)c(=O)c2c(O)c1OC | - | - | - | - | - | - | . | .
Cc1cc(OCC(C)C)ccc1/C(O)=C1/C(=O)C(=O)N(Cc2cccnc2)C1c1ccncc1 (stereo unspecified) | . | - | 34.8 | - | - | - | 53.9 | -
SMILES | SSB-PriA inh | RecA splice inh | PrPC surface inh | BJeLR viability | PfHsp40 yeast | PrP 5UTR inh | PrPC TRFRET cf | LD9 tox
CCC(=O)NC(c1ccc(C)cc1)c1ccc2cccnc2c1O (stereo unspecified) | - | - | 30 | - | ? | - | 31 | 28
CC(NC(=O)CSc1ccc(S(=O)(=O)N2CCOCC2)cn1)c1ccc(Cl)cc1Cl (stereo unspecified) | - | . | 27 | . | - | - | - | -
Cc1ccc2oc(C(=O)NCCc3c[nH]c4ccccc34)cc2n1 | - | . | . | . | . | . | . | .
Cc1csc(NC(=O)C2CCCCN2S(=O)(=O)c2ccccc2)n1 (stereo unspecified) | - | - | - | - | - | - | . | .
CCN1CCc2c(sc(NC(=O)c3ccc(S(=O)(=O)N4CCCCCC4)cc3)c2C(=O)NC)C1 | - | - | 52 | - | - | - | - | -
CCOc1ccc(NC(=O)Nc2ccc(Cc3ccncc3)cc2)cc1 | - | - | 33 | - | - | - | 29 | -
Nc1c(C(=O)Nc2ccc3c(c2)OCCO3)nnn1Cc1cccc(Br)c1 | - | - | 28.6 | - | - | - | - | -
CCOC(=O)c1c(NC(=O)COc2ccccc2OCC)sc2c1CC(C)(C)NC2(C)C | - | - | . | - | - | - | . | .
Nc1nc(Cl)cc(NCCc2ccc(O)cc2)n1 | - | - | - | - | - | - | . | .
Cc1nc(SCCOc2ccc(F)cc2)c2ccccc2n1 | - | - | - | - | - | - | . | .
O=S(=O)(NCCC(O)C1CCOCC1)c1ccc(-n2cccn2)cc1 (stereo unspecified) | - | . | . | . | . | . | . | .
O=C(CNC(=O)c1ccc(S(=O)(=O)N2CCCC2)cc1)NN=Cc1ccccc1 | - | . | . | . | . | . | . | .
CCC1=C(CC2NCCc3ccccc32)CC2c3cc(OC)c(OC)cc3CCN2C1 (stereo unspecified) | - | . | 76 | . | - | - | 83 | 28
COc1cc(OC)cc(C(=O)NN=C(C)CC(=O)Nc2ccccn2)c1 | - | . | . | . | . | . | . | .
O=C(Nc1cccc(-c2nc3ccccc3[nH]2)c1)c1cccc(NC(=O)c2ccco2)c1 | - | - | 36.6 | - | - | - | - | 18.3
CN1CCSc2ccc(C(=O)NCc3ccccc3F)cc21 | - | - | - | - | - | - | . | .
Cc1ccc(S(=O)(=O)N2CCN(CC(O)c3ccccc3)CC2)cc1 (stereo unspecified) | - | - | - | - | - | - | . | .
O=C(O)CC1S/C(=N/N=C\c2ccc(N3CCOCC3)cc2)NC1=O (stereo unspecified) | - | . | . | . | . | . | . | .
Cc1cn2nc(C(=O)NCCc3ccccn3)cc2c(=O)[nH]1 | - | . | . | . | . | . | . | .

Compound activity as filed in PubChem BioAssay.
